Activity calls are given as the source filed them. Where a call stands in place of a potency, no number is given. Calls come from the whole dose curve; as a rule, active = well fitted curve in the direction sought with a large enough effect in the repeat runs; inconclusive = weak or mixed curves; inactive = flat fitted curve, though single readings scatter.
Assay: qHTS assay to test for compound auto fluorescence at 535 nm (green) in HepG2 cells (AID 720675)
Settings: green autofluorescence 485/535 nm, 1 h; series mostly up to 91.3 µM; fluorescence, % of fluorescein control: at the top concentration
Text: National Center for Advancing Translational Sciences [NCATS]
NIH Chemical Genomics Center [NCGC]
U.S. Environmental Protection Agency [EPA]
National Institutes of Environmental Health Sciences [NIEHS]
National Toxicology Program [NTP]
U.S. Food and Drug Administration [FDA]
Compound auto fluorescence often interferes with screening of the compound library against various biological targets and signaling pathways. Some of these compounds may have fluorophoric properties. Such properties may interfere with the assay outputs resulting in false positives and/or negatives. To decrease such complications and ensure the compound activities are relevant in terms of biological response, the Tox21 10K compound library was screened for auto fluorescence.
From the fluorophores used as reporter signals in our screening assays, the auto fluorescence equivalencies of compounds against three fluorophores have been evaluated: Triamterene, Fluorescein and Rose Bengal sodium for blue, green and red fluorescence, respectively. The fluorescence intensities were measured using Excitation/Emission wavelengths at 405/460nm, 485/535nm and 540/590nm for blue, green and red labels, respectively. This assay includes the green fluorescence data.
Tox21 Assay Protocol Summary:
2,000 HepG2 cells in 5 uL of culture medium (MEM containing 10% FBS) per well were dispensed into black wall/clear bottom 1536-well plates using a Multidrop Combi Dispenser (ThermoFisher Scientific, Waltham, MA). The assay plates were incubated overnight at 37 C to allow cell attachment to the well bottom, followed by the transfer of 23 nL compound or DMSO vehicle by a pintool work station (Kalypsys , San Diego, CA). After the assay plates were incubated for 1 hr at 37 C and 5% CO2, fluorescence intensities in the assay plates were measured by an Envision (PerkinElmer, Shelton, CT) plate reader using three labels for measuring blue, green and red fluorescence at […] 460, 535 and 590 nm respectively.
Potency is the fitted concentration of half-maximal effect.

| Compound | Potency | fluorescence, % of fluorescein control |
| --- | --- | --- |
| CC(=O)c1ccccn1 | inactive |  |
| c1ccc2cc(Nc3ccc(Nc4ccc5ccccc5c4)cc3)ccc2c1 | inactive |  |
| c1ccncc1 | inactive |  |
| COC(=O)c1ccccc1 | inactive |  |
| O=c1oc(=O)c2cc3c(=O)oc(=O)c3cc12 | inactive |  |
| CCC(C)OC(=O)c1ccc(O)cc1 (stereo not given) | inactive |  |
| C[C@]12CCC(=O)C=C1CC[C@@H]1[C@@H]2C(=O)C[C@@]2(C)[C@H]1CC[C@]2(O)C(=O)CO | inactive |  |
| COc1ccc(C(=O)CC(=O)c2ccc(C(C)(C)C)cc2)cc1 | inactive |  |
| O=C(Nc1ccc(Cl)cc1)Nc1ccc(Cl)c(Cl)c1 | inactive |  |
| COC(C)COC(C)COC(C)CO (stereo not given) | inactive |  |
| CC(C)OC(=O)C(C)(C)Oc1ccc(C(=O)c2ccc(Cl)cc2)cc1 | inactive |  |
| C[Si](C)(C)O[Si](C)(C)C | inactive |  |
| Cc1cccc(C(=O)O)c1 | inactive |  |
| c1ccc(Nc2ccccc2)cc1 | inactive |  |
| O=C(c1ccccc1)c1ccc(O)cc1O | inactive |  |
| CC(=O)Oc1ccccc1C(=O)Nc1ncc([N+](=O)[O-])s1 | inactive |  |
| O=CCCCC=O | inactive |  |
| O=C1c2cccc(O)c2C(=O)c2c(O)cccc21 | inactive |  |
| COc1cccc2c1C(=O)c1c(O)c3c(c(O)c1C2=O)C[C@@](O)(C(=O)CO)C[C@@H]3O[C@H]1C[C@H](N)[C@H](O)[C@H](C)O1 |  | 0.0036% [at 46 µM] (inactive) |
| O=Cc1ccccc1O | inactive |  |

| Compound | Potency | fluorescence, % of fluorescein control |
| --- | --- | --- |
| CC(C)=CCC/C(C)=C\CO | inactive |  |
| O=P(O)(O)O | inactive |  |
| Cc1ccc2c(n1)Oc1ccc(C(C)C(=O)OCC(=O)N(C)C)cc1C2 (stereo not given) | inactive |  |
| C=C(C)C1CC=C(C)CC1 (stereo not given) | inactive |  |
| CC(C)(C)NC(=O)[C@H]1CC[C@H]2[C@@H]3CC[C@H]4NC(=O)C=C[C@]4(C)[C@H]3CC[C@]12C | inactive |  |
| O=C(c1ccccc1)c1ccccc1O | inactive |  |
| O=C1OC2(c3cc(Br)c(O)c(Br)c3Oc3c2cc(Br)c(O)c3Br)c2c(Cl)c(Cl)c(Cl)c(Cl)c21 | 17.8 µM (active) |  |
| CCCCOCCOCCOCCO | inactive |  |
| Cc1c(OCC(F)(F)F)ccnc1CS(=O)c1nc2ccccc2[nH]1 (stereo not given) | inactive |  |
| O=C(OCc1ccccc1)c1ccccc1O | inactive |  |
| c1cc(N(CC2CO2)CC2CO2)ccc1OCC1CO1 (stereo not given) | inactive |  |
| CC(C)=CCCC(C)CCO (stereo not given) | inactive |  |
| CNCCCC12CCC(c3ccccc31)c1ccccc12 | inactive |  |
| CC(=O)C1(C)CC2=C(CCCC2(C)C)CC1C (stereo not given) | inactive |  |
| C/C=C/C(=O)O | inactive |  |
| COc1c(Cl)c(Cl)c(Cl)c(Cl)c1Cl | inactive |  |
| S=C(NC1CCCCC1)NC1CCCCC1 | inactive |  |
| O=S(=O)(O)c1ccc(O)cc1 | inactive |  |
| CCCc1c(OCCCCc2nn[nH]n2)ccc(C(C)=O)c1O | inactive |  |
| NNc1ccc(C(=O)O)cc1 | inactive |  |

— PubChem BioAssay (Tox21)
